In publication PMC7862700, “An all-to-all approach to the identification of sequence-specific readers for epigenetic DNA modifications on cytosine”:

How the values were obtained:
Experiment in all cases: DAPPL (digital affinity profiling via proximity ligation, sequencing); 10 mM Tris-HCl pH 7.5, 50 mM NaCl, 1 mM DTT, 4% glycerol, room temperature, 30 min; GST-TFs on glutathione beads, 16-mer random dsDNA library, 0.1% formaldehyde crosslink after washing; high values mean tight binding
Conditions in all cases: protein: recombinant; tags: N-terminal GST; dsDNA, one strand shown
FLI1 = molecular target: T1, FLI1 (Homo sapiens, UniProt Q01543 1-452)
T1 sequence: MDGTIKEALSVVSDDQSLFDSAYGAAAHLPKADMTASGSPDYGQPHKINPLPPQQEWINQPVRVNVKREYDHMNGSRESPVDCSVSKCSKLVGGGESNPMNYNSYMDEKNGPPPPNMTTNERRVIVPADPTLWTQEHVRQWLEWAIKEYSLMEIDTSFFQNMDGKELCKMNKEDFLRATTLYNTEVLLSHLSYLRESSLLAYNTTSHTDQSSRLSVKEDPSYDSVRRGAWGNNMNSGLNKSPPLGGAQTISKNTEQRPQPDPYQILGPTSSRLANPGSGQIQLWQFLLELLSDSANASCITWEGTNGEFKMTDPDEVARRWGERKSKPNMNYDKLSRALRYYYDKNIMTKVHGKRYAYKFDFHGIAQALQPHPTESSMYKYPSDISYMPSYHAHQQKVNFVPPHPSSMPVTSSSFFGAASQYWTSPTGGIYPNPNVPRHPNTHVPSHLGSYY
Procedure, shortened: (§1)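 Binding signal is defined as a hexamer's read frequency for one factor over its frequency for the tag-only sample. To obtain reads, GST-fused human transcription factors were expressed in yeast, captured on glutathione beads, barcoded with DNA and pooled with that sample. Pools met 200 nmole of a 16-mer random double-stranded DNA library in Tris/NaCl/DTT/glycerol buffer for 30 min at room temperature before washing, 0.1% formaldehyde crosslinking, proximity ligation (BsaI/T4 ligase, 1 h, 37 °C), PCR and Illumina NextSeq500 sequencing.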

ELK1 = molecular target: T2, ELK1 (Homo sapiens, UniProt P19419 1-428)
T2 sequence: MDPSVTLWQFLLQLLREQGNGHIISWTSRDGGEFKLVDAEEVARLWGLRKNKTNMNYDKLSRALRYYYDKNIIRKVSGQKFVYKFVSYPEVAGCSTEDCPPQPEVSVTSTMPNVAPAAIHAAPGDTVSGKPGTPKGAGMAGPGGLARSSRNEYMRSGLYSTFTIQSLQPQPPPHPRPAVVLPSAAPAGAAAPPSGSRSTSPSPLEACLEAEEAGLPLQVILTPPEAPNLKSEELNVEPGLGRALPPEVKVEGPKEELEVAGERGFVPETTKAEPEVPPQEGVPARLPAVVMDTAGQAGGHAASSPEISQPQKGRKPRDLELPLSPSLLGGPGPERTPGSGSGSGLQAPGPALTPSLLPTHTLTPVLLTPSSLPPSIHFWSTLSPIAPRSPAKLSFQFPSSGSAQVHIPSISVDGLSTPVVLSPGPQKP
Procedure, shortened: as §1

GABPA = molecular target: T3, GABPA (Homo sapiens, UniProt Q06546 1-454)
T3 sequence: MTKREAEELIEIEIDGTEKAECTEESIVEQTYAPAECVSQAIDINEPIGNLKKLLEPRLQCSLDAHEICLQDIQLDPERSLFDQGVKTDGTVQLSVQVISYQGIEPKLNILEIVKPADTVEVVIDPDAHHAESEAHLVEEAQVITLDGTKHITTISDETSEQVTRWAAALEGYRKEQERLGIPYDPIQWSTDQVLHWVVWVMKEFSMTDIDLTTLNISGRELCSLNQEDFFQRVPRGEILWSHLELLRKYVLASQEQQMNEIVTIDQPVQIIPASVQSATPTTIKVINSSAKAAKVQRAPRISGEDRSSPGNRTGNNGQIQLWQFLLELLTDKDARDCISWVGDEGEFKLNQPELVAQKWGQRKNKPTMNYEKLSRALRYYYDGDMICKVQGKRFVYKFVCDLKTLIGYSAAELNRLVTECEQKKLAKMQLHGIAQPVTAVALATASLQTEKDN
Procedure, shortened: as §1

ERG = molecular target: T4, ERG (Homo sapiens, UniProt P11308 1-479)
T4 sequence: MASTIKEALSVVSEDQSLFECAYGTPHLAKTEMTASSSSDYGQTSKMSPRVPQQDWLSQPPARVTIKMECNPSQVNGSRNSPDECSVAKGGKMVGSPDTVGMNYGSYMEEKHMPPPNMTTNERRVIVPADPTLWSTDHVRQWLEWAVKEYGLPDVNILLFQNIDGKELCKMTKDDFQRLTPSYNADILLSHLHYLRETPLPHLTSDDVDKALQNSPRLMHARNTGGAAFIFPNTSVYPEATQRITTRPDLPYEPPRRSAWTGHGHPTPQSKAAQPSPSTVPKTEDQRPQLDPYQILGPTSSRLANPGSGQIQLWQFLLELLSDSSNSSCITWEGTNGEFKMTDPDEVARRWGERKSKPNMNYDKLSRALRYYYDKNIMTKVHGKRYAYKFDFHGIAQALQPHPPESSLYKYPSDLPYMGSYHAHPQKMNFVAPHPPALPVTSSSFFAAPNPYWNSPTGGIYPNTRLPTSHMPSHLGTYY
Procedure, shortened: as §1

ELF1 = ELF1 (Homo sapiens, UniProt P32519 1-619)
ELF1, sequence (P32519 whole entry): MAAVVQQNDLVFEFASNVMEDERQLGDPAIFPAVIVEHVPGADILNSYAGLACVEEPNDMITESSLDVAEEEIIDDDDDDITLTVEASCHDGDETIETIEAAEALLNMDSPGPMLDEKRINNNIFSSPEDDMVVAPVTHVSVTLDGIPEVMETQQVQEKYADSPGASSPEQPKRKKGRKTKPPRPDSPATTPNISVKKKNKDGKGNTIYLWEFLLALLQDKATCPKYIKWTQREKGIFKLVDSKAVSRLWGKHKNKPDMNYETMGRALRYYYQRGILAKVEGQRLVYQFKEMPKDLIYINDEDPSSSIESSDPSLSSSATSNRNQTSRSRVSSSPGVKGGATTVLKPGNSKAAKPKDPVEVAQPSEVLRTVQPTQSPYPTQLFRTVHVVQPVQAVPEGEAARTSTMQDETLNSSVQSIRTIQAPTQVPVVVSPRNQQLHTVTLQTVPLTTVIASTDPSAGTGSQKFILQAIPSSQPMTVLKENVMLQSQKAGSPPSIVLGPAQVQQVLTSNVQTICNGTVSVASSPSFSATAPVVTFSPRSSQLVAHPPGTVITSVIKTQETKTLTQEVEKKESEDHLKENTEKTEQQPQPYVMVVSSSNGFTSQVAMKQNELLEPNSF
Procedure, shortened: as §1

EHF = molecular target: T5, EHF (Homo sapiens, UniProt Q9NZC4 1-300)
T5 sequence: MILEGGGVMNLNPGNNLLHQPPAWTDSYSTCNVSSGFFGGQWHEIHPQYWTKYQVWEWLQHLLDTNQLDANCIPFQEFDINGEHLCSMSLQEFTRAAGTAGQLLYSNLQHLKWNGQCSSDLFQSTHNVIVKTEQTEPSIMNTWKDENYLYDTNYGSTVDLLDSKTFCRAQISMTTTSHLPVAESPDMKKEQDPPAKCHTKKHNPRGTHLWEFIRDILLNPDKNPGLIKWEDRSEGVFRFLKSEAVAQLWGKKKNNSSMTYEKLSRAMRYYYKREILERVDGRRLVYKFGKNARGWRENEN
Procedure, shortened: as §1

SPI1 = SPI1 (Homo sapiens, UniProt P17947 1-270)
Procedure, shortened: as §1

SPIB = SPIB (Homo sapiens, UniProt Q01892 1-262)
SPIB, sequence (Q01892 whole entry): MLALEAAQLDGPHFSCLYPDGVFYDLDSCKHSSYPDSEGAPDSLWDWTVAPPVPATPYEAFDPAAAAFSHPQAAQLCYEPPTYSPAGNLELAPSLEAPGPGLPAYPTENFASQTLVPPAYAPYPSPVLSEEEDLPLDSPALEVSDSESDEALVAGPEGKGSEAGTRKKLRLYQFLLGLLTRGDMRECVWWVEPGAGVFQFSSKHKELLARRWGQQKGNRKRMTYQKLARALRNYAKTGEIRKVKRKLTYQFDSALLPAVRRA
Procedure, shortened: as §1

ELK3 = molecular target: T6, ELK3 (Homo sapiens, UniProt P41970 1-407)
T6 sequence: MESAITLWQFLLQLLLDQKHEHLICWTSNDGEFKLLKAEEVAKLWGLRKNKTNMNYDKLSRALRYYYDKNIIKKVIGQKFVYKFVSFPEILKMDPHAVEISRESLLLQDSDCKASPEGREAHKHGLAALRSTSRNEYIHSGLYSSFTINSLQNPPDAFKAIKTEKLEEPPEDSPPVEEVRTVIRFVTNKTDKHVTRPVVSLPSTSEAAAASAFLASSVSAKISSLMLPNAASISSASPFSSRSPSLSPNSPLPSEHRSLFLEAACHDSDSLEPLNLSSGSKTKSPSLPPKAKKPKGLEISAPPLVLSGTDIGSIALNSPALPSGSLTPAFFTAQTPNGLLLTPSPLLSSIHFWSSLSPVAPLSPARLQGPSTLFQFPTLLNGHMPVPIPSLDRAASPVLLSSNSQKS
Procedure, shortened: as §1

FEV = molecular target: T7, FEV (Homo sapiens, UniProt Q99581 1-238)
T7 sequence: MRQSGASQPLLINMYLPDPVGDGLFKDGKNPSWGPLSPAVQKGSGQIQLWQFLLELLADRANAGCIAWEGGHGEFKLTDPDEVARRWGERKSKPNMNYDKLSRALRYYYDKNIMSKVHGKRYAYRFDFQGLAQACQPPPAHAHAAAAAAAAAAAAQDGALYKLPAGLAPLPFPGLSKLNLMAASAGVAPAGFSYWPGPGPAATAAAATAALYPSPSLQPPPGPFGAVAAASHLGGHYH
Procedure, shortened: as §1

ETV5 = ETV5 (Homo sapiens, UniProt P41161 1-510)
ETV5, sequence (P41161 whole entry): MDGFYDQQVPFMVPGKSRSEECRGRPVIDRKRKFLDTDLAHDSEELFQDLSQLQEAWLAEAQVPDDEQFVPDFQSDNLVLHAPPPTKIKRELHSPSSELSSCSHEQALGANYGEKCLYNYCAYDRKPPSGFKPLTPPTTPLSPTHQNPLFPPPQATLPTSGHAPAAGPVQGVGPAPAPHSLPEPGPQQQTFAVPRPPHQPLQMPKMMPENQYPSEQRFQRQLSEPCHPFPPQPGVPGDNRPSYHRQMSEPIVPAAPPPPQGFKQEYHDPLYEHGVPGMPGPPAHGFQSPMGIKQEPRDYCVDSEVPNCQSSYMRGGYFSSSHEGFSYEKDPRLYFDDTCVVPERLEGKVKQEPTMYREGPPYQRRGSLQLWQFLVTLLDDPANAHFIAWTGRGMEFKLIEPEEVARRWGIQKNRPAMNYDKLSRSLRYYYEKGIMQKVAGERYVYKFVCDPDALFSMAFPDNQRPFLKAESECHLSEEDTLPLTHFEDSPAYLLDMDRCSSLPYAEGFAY
Procedure, shortened: as §1

SPIC = molecular target: T8, SPIC (Homo sapiens, UniProt Q8N5J4 1-248)
T8 sequence: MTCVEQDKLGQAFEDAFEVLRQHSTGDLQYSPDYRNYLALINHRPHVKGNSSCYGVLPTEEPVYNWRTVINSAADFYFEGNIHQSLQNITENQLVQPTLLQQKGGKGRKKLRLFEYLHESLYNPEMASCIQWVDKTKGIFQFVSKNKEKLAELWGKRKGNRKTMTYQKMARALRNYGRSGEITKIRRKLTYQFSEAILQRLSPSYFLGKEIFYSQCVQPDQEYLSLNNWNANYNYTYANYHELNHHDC
Procedure, shortened: as §1

ELF4 = ELF4 (Homo sapiens, UniProt Q99607 1-663)
ELF4, sequence (Q99607 whole entry): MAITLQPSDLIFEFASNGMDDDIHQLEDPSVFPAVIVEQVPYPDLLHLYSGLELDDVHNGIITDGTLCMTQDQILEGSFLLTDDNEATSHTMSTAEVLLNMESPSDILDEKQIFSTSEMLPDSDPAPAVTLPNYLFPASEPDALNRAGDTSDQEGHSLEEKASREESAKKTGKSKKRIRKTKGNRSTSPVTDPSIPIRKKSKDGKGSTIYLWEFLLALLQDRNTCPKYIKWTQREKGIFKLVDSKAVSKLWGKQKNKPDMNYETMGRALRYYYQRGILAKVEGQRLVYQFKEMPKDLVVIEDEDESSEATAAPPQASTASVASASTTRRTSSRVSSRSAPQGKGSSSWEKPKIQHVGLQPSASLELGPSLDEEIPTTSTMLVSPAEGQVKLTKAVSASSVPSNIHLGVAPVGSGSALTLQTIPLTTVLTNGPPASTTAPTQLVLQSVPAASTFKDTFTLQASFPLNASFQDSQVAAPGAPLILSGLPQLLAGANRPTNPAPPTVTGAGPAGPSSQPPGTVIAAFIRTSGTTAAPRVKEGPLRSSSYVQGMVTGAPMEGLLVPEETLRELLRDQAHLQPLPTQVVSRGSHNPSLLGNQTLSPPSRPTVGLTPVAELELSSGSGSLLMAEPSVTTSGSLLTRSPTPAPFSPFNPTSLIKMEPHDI
Procedure, shortened: as §1

ELK4 = molecular target: T9, ELK4 (Homo sapiens, UniProt P28324-2 1-405)
T9 sequence: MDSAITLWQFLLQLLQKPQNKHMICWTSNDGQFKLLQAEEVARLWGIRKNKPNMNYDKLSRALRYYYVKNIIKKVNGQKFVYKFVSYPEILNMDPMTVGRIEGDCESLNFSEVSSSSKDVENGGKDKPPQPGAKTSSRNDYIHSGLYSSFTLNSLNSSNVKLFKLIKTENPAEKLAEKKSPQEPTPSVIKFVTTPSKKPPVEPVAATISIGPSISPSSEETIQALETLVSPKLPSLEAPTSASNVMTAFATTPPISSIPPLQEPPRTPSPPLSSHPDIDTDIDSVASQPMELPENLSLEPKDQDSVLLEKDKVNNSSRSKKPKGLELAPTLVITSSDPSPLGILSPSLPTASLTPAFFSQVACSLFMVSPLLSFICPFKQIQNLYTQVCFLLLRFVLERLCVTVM
Procedure, shortened: as §1

ETV2 = molecular target: T10, ETV2 (Homo sapiens, UniProt O00321 1-342)
T10 sequence: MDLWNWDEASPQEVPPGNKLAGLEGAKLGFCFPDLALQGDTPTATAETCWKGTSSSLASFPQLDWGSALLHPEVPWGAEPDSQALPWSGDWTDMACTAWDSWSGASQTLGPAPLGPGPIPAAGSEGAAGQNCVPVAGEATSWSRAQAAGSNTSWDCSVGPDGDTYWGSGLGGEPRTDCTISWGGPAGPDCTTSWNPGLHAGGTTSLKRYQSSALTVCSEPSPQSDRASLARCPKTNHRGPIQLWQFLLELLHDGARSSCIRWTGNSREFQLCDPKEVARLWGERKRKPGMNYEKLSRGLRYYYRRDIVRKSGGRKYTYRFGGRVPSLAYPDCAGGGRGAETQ
Procedure, shortened: as §1

ETV1 = ETV1 (Homo sapiens, UniProt P50549 1-477)
ETV1, sequence (P50549 whole entry): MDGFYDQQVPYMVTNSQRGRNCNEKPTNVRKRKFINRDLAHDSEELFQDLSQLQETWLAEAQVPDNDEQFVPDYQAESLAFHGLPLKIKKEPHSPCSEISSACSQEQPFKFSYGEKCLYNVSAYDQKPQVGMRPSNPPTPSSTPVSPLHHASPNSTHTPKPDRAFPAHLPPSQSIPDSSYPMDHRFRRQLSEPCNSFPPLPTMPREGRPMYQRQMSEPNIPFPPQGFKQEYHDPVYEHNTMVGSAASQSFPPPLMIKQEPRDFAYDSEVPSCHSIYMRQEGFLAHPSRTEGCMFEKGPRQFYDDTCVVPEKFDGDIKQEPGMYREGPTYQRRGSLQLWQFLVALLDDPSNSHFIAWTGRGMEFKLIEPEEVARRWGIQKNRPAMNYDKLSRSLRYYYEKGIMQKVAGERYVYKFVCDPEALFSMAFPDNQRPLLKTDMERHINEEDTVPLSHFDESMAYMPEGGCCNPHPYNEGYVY
Procedure, shortened: as §1

Sequence | binding signal (FLI1) | binding signal (ELK1) | binding signal (GABPA) | binding signal (ERG) | binding signal (ELF1) | binding signal (EHF) | binding signal (SPI1) | binding signal (SPIB) | binding signal (ELK3) | binding signal (FEV) | binding signal (ETV5) | binding signal (SPIC) | binding signal (ELF4) | binding signal (ELK4) | binding signal (ETV2) | binding signal (ETV1)
ACACTC | 1.04 fold enrichment (6-mer frequency, TF over GST control) | 1.1 fold enrichment (6-mer frequency, TF over GST control) | 1.15 fold enrichment (6-mer frequency, TF over GST control) | 1.08 fold enrichment (6-mer frequency, TF over GST control) | 1.12 fold enrichment (6-mer frequency, TF over GST control) | 1.14 fold enrichment (6-mer frequency, TF over GST control) | 1.09 fold enrichment (6-mer frequency, TF over GST control) | 1.15 fold enrichment (6-mer frequency, TF over GST control) | 1.19 fold enrichment (6-mer frequency, TF over GST control) | 1.12 fold enrichment (6-mer frequency, TF over GST control) | 1.04 fold enrichment (6-mer frequency, TF over GST control) | 1.01 fold enrichment (6-mer frequency, TF over GST control) | 1.14 fold enrichment (6-mer frequency, TF over GST control) | 1.19 fold enrichment (6-mer frequency, TF over GST control) | 1.11 fold enrichment (6-mer frequency, TF over GST control) | 1.07 fold enrichment (6-mer frequency, TF over GST control)
TGCTTG | 1.31 fold enrichment (6-mer frequency, TF over GST control) | 1.15 fold enrichment (6-mer frequency, TF over GST control) | 1.11 fold enrichment (6-mer frequency, TF over GST control) | 1.15 fold enrichment (6-mer frequency, TF over GST control) | 1.18 fold enrichment (6-mer frequency, TF over GST control) | 1.31 fold enrichment (6-mer frequency, TF over GST control) | 1.17 fold enrichment (6-mer frequency, TF over GST control) | 1.2 fold enrichment (6-mer frequency, TF over GST control) | 1.11 fold enrichment (6-mer frequency, TF over GST control) | 1.09 fold enrichment (6-mer frequency, TF over GST control) | 1.2 fold enrichment (6-mer frequency, TF over GST control) | 1.31 fold enrichment (6-mer frequency, TF over GST control) | 1.12 fold enrichment (6-mer frequency, TF over GST control) | 1.4 fold enrichment (6-mer frequency, TF over GST control) | 1.26 fold enrichment (6-mer frequency, TF over GST control) | 1.21 fold enrichment (6-mer frequency, TF over GST control)
